Bioassay records: PubChem, National Center for Advancing Translational Sciences (NCATS)
In the library only some 11% were active in any assay of this set; here they are far more common.
HTT ATP protect: qHTS Multiplex Assay to Identify Dual Action Probes in a Cell Model of Huntington: Cytoprotection (ATP) | PC12 HTT-Q103 induced, cytoprotection, ATP luminescence, 40 h | Potency, µM (series often up to 56.4 µM), without a hit: cytoprotection (ATP increase), hits mostly activators | 230,000 tested, 0.14% active; also: potency is read from the fitted curve at half-maximal effect; % of control where 0% means no effect; nearly all actives have a fitted effect of over 45% in size
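PC12 cells stably carrying ecdysone-inducible Htt exon 1 (Q103)–GFP were induced with 100 nM tebufenozide (final) alongside library compounds in a dose series. Cytoprotection was scored as retained ATP by ATPlite luminescence.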
HPGD block: qHTS Assay for Inhibitors of HPGD (15-Hydroxyprostaglandin Dehydrogenase). purified HPGD, NADH fluorescence kinetic, PGE2 substrate. Potency, µM, without a hit: at the highest dose activity change, negative = inhibition, most hits filed as inhibitors. 150,000 tested, 4.3% active; active = well fitted inhibition curve with a large enough effect, not every such curve was filed as active; inconclusive = small, poorly fitted or top-dose-only effect, or another doubt; inactive = no such curve, though single readings can be large or run the other way; also: potency is read from the fitted curve at half-maximal effect; % is scaled to controls: 0 for no effect and ±100 for the full control effect
Target sequence (P15428 whole entry, looked up): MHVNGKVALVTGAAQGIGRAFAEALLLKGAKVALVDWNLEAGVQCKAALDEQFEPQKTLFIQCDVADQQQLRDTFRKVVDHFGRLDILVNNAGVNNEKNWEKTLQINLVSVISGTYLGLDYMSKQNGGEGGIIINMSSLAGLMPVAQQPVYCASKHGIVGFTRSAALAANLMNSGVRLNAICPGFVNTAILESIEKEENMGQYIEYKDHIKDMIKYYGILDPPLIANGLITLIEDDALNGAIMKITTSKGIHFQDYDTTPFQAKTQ
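NADH formation kinetics: reaction with 30 uM PGE2 and 1 mM NAD+ (final), 20 nM enzyme, Tris-HCl pH 8 with Tween 20, after 15 min compound preincubation at room temperature. Fluorescence change, last versus first of five reads.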
CBFb-RUNX1 inh: qHTS Assay for Compounds Blocking the Interaction Between CBF-beta and RUNX1 for the Treatment of Acute Myeloid Leukemia; Runt-related transcription factor 1 (Homo sapiens) + Core-binding factor subunit beta …; AlphaScreen CBFb-His/RUNX1-biotin binding, biochemical; Potency, µM (series often up to 59.8 µM), without a hit: at the top dose activity, negative = inhibition, usual class: inhibitors; 230,000 tested, under 10 active; also: % of control where 0% means no effect
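CBFb-His/RUNX1-biotin, 30 nM each, preincubated 20 min RT; compound 15 min RT; Ni + streptavidin beads 50 ng each, 90 min RT; AlphaScreen read.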
ALDH1A1 block: qHTS Assay for Inhibitors of Aldehyde Dehydrogenase 1 (ALDH1A1). Aldehyde dehydrogenase 1A1 (Homo sapiens), P00352. Purified ALDH1A1, NADH fluorescence, propionaldehyde substrate. Potency, µM (highest dose often 75.3 µM), for the others: at the top dose activity, negative = inhibition, most hits filed as inhibitors. 220,000 tested, 7.3% active; active = well fitted inhibition curve with a large enough effect, not every such curve was filed as active; inconclusive = small, poorly fitted or top-dose-only effect, or another doubt; inactive = no such curve, though single readings can be large or run the other way;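 also: potency is read from the fitted curve at half-maximal effect; plate controls were no enzyme wells and a reference inhibitor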
Target sequence (P00352 whole entry, looked up): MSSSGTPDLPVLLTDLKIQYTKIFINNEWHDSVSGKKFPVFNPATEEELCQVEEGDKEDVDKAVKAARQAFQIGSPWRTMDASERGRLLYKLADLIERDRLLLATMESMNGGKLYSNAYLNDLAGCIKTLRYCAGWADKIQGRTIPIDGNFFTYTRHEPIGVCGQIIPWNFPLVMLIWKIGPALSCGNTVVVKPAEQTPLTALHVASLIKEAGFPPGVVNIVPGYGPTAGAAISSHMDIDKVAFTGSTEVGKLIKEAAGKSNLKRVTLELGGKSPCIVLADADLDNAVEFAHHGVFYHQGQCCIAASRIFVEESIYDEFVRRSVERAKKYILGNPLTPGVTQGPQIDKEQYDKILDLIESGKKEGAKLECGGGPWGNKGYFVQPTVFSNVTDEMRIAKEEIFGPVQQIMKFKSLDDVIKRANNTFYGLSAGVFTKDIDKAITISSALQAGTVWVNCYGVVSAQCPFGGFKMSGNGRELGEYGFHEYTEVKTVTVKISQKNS
HTT aggregate: qHTS Multiplex Assay to Identify Dual Action Probes in a Cell Model of Huntington: Aggregate Formation (GFP) | PC12 HttQ103-GFP aggregates, Acumen cytometry, 40 h | Potency, µM (doses to about 46.1 µM), without a hit: at the top dose activity change, negative = inhibition, usual class: inhibitors | 220,000 tested, 1.1% active | AID 1688, 2009; also: potency is read from the fitted curve at half-maximal effect; % is scaled to controls: 0 for no effect and ±100 for the full control effect; nearly all actives have a fitted effect of over 60% in size
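Compounds (qHTS titration) were added to PC12 cells expressing an ecdysone-driven HTT exon 1 Q103–GFP fusion after induction with 100 nM tebufenozide. Aggregate formation was measured as GFP objects in cell lysates.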
PNC assembly inh: High Content Assay for Compounds that inhibit the Assembly of the Perinucleolar Compartment. activity change (PNC), negative = inhibition, % at 10 µM. 140,000 tested, 3.1% active. PC3M PTB-GFP, PNC prevalence imaging, 16 h; stronger effect = lower value;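 active = readout at or below -70, meaning at least 70% loss of cells showing the perinucleolar compartment, a nuclear body marking cancer cells; inconclusive = readout between -30 and a set limit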;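 also: plate controls were DMSO wells for no effect and camptothecin positive control wells for full effect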
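Read-out is percentage of cells bearing a perinucleolar compartment, from automated 20x imaging of fixed, Hoechst-stained PC3M PTB-GFP cells. Cells were seeded 4 h, then exposed 16 h to compound (23 nl of library stock) in duplicate plates.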
* hit, by the source's call; [ ] = another dose, or the depositor's remark. Unless noted, calls follow the shape of the dose curve; as a rule, active = well fitted curve in the direction sought with a large enough effect; inconclusive = small, poorly fitted or top-dose-only effect, or another doubt; inactive = no such curve, though single readings can be large; an effect the other way counts as inactive or inconclusive.

For COc1ccc(CCNC(=O)C2CCN(S(C)(=O)=O)CC2)cc1OC the results were HTT ATP protect 5.5%[10 µM], HPGD block -0.4%, CBFb-RUNX1 inh 12.4%, ALDH1A1 block 9.5%, HTT aggregate -20.2% and PNC assembly inh -10.0.
`O=C(/C=C/c1ccccc1)OC1CC(O)C2(O)C=CO[C@@H](OC3OC(CO)C(O)C(O)C3O)C12` (some centres undefined) gave HTT ATP protect 0.5%, HPGD block -14.6%, CBFb-RUNX1 inh -17.9% and ALDH1A1 block -2.5%.
CNC1CC(N)[C@H](O)[C@@H](O[C@@H]2OC(CO)C3OC4(OC(C(N)CO)C(O)C(O)C4O)O[C@@H]3[C@H]2O)C1O (some centres undefined) was read as HTT ATP protect -148.4%, HPGD block -1.5%, ALDH1A1 block 6.3% and HTT aggregate 5.1%.
`COc1ccccc1CN1C[C@@H]2C[C@@H](c3cccc(C)c3)N3CCC[C@@]23C1=O` gave HTT ATP protect 6.7%[10 µM], CBFb-RUNX1 inh 8.2%, ALDH1A1 block 7.0% and HTT aggregate -4.4%[9.22 µM].
`O=C(Nc1nccs1)c1ccc(COc2ccc(F)cc2)o1` gave HTT ATP protect -21.7%[0.074 µM], HPGD block 14.1µM*, CBFb-RUNX1 inh 1.0%, ALDH1A1 block inconclusive, HTT aggregate -1.0% and PNC assembly inh 31.4.
Cc1cccc(C(=O)NC(=S)NNC(=O)c2ccccc2Cl)c1 was read as HPGD block -3.2%, CBFb-RUNX1 inh -20.7%, ALDH1A1 block 22.4µM*, HTT aggregate -5.2% and PNC assembly inh 32.5.
`Cc1cc(C)cc(N(CCC(=O)Nc2nnc(C)s2)S(=O)(=O)c2ccc(Cl)cc2)c1` gave HTT ATP protect -21.3%[10 µM], HPGD block -1.3%, CBFb-RUNX1 inh 5.9%, ALDH1A1 block 0.9%, HTT aggregate 1.8% and PNC assembly inh 32.1.
Screening COC(=O)CN1C(=O)C2(C(C#N)=C(N)Oc3n[nH]c(-c4cccs4)c32)c2ccccc21 (centres undefined) returned HTT ATP protect 1.1%, HPGD block -2.4%, CBFb-RUNX1 inh 1.1%, ALDH1A1 block 2.24µM*, HTT aggregate 8.3% and PNC assembly inh inconclusive.
`Cc1cc(C)c2nc3nc(C)c(C)cc3c(N)c2c1` gave HTT ATP protect -17.4%[10 µM], CBFb-RUNX1 inh 2.0%, ALDH1A1 block inconclusive and HTT aggregate 2.4%[9.22 µM].
`CCN(CC)CCn1c2ccccc2c2nc(C)sc21` gave HTT ATP protect -11.1%, HPGD block -7.2%, CBFb-RUNX1 inh 10.8%, ALDH1A1 block 2.2%, HTT aggregate 5.2% and PNC assembly inh 24.2.
For CN=C(Nc1ccc(C(=O)OC)cc1)SC1CC(=O)N(c2ccccc2F)C1=O (centres undefined) the results were HTT ATP protect 9.6%[10 µM], HPGD block -9.7%, CBFb-RUNX1 inh 3.9%, ALDH1A1 block 9.0%, HTT aggregate inconclusive and PNC assembly inh -108.4*.
For CC(C)(C)c1ccc(S(=O)(=O)Nc2ccc3c(c2)COC3=O)cc1 the results were HTT ATP protect 8.7%[10 µM], CBFb-RUNX1 inh 10.7%, ALDH1A1 block 4.47µM* and HTT aggregate -30.9%.
For O=C(CN1CCCCC1)N=Nc1c(O)[nH]c2ccccc12 the results were HTT ATP protect 12.5%[10 µM], CBFb-RUNX1 inh 5.9%, ALDH1A1 block 12.6µM* and HTT aggregate -3.3%[9.22 µM].
`O=C(CCN1CCCCC1)NNC(=S)NC(=O)c1ccc(Br)cc1` gave HTT ATP protect -66.8%, CBFb-RUNX1 inh -5.5%, ALDH1A1 block 28.2µM* and HTT aggregate -29.1%.
Screening O=C(COc1ccc(Cl)cc1Cl)NN1C(=O)C2C3C=CC([C@@H]2C1=O)C31CC1 (some centres undefined) returned HTT ATP protect -15.9%[10 µM], CBFb-RUNX1 inh 2.0% and HTT aggregate -6.1%[9.22 µM].
For S=c1[nH]nc(-c2cccs2)n1/N=C/c1c(Cl)cccc1Cl the results were HTT ATP protect -30.5%, CBFb-RUNX1 inh -0.9%, ALDH1A1 block 15.8µM* and HTT aggregate -9.1%.
CCC(CC)C(=O)N1c2ccc(F)cc2CCC1C (centres undefined) was read as HTT ATP protect -4.0%, HPGD block -3.0%, CBFb-RUNX1 inh 3.1%, ALDH1A1 block -4.1%, HTT aggregate 18.4% and PNC assembly inh 16.3.
Screening Cc1ccc(-c2nc3ccccc3c(=O)n2NC(=O)c2cccs2)cc1 returned HTT ATP protect -10.8%[10 µM], HPGD block -13.0%, CBFb-RUNX1 inh -0.7%, ALDH1A1 block inconclusive, HTT aggregate -1.0% and PNC assembly inh -10.8.
CSc1nnc2c3cc(C)ccc3n(Cc3ccccc3)c2n1 was read as HTT ATP protect -10.5%[0.074 µM], HPGD block inconclusive, CBFb-RUNX1 inh -2.8%, ALDH1A1 block 14.1µM*, HTT aggregate 11.3% and PNC assembly inh -5.9.
CCC1Oc2ccccc2N(CC(=O)Nc2ccc3c(c2)OCCO3)C1=O (centres undefined) was read as HTT ATP protect 12.0%[10 µM], HPGD block -4.0%, CBFb-RUNX1 inh -4.9%, ALDH1A1 block 5.9%, HTT aggregate -7.9% and PNC assembly inh -94.1*.
`Cc1ccnc(NC(=O)c2ccc3c(c2)S(=O)(=O)c2ccccc2C3=O)c1` gave HTT ATP protect 0.2%[10 µM], CBFb-RUNX1 inh 10.6% and HTT aggregate -18.8%[9.22 µM].
For CCCCN1C(=O)C(O)(CC(=O)c2c(C)coc2C)c2ccccc21 (centres undefined) the results were HTT ATP protect -27.2%, CBFb-RUNX1 inh -4.2%, ALDH1A1 block 10µM* and HTT aggregate 20.0%.
Screening C=CCN1C(=O)S/C(=C\c2ccc3c(c2)n(C)c(=O)n3C)C1=O returned HTT ATP protect 12.3%[10 µM], HPGD block 13.7%, CBFb-RUNX1 inh -2.6%, ALDH1A1 block 0.282µM*, HTT aggregate 31.5% and PNC assembly inh 13.2.
CC1(C)CC(=O)C(C(C2=C(O)CC(C)(C)CC2=O)c2ccc(O)c([N+](=O)[O-])c2)=C(O)C1 was read as HTT ATP protect 8.5%[10 µM], CBFb-RUNX1 inh -8.1%, ALDH1A1 block inconclusive and HTT aggregate 1.7%[9.22 µM].
`CC(Oc1ccccc1)C(=O)NNS(=O)(=O)c1ccc([N+](=O)[O-])cc1` (centres undefined) gave HPGD block -0.7%, CBFb-RUNX1 inh -1.2%, ALDH1A1 block -1.0%, HTT aggregate 0.6% and PNC assembly inh 236.7.
Cc1ccc(O)c(C(=O)c2coc(=N)c(C(=O)NC(C)C)c2)c1 was read as HTT ATP protect 20.4%, HPGD block 17.8µM*, CBFb-RUNX1 inh 2.6%, ALDH1A1 block inconclusive, HTT aggregate -12.1% and PNC assembly inh -23.3.
For O=CN1CCCN(Cc2nc(-c3cccc(Cl)c3)no2)CC1 the results were HTT ATP protect -1.7%, CBFb-RUNX1 inh 3.4%, ALDH1A1 block 3.5% and HTT aggregate 5.4%.
